Experimental data published in PubChem BioAssay (Tox21).
Where “and” joins values, the source holds several entries; their conditions need not be identical. Equal values may be shown once. Inconclusive results are not listed. Calls of active or inactive are those of the source. Unless noted, calls follow the shape of the dose curve; as a rule, active = well fitted curve in the direction sought with a large enough effect in the repeat runs; inconclusive = weak or mixed curves; inactive = no such curve, though single readings can be large; an effect the other way counts as inactive or inconclusive.

Assays:
[1] = qHTS assay to identify small molecule antagonists of the estrogen receptor alpha (ER-alpha) signaling pathway using the BG1 cell line in the presence of 0.1 nM 17-beta-estradiol - cell viability counter screen (AID 1259241); also: nearly all actives have a fitted effect of over 40% in size; also: potency is read from the fitted curve at half-maximal effect
Summary of the method: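 VM7Luc4E2 cells (endogenous full-length ER-alpha, 4xERE-luciferase), cultured 5 days in charcoal-stripped serum, exposed to compounds with 0.1 nM 17beta-estradiol (final) for 22 hr at 37C. Viability read in same wells as live-cell protease fluorescence after 30 min.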

[2] = qHTS assay to identify small molecule antagonists of the androgen receptor (AR) signaling pathway using the MDA cell line in the presence of 0.5 nM R1881 - cell viability counter screen (AID 1259242); also: nearly all actives have a fitted effect of over 45% in size; also: potency is read from the fitted curve at half-maximal effect
Summary of the method: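 Live-cell protease fluorescence, CellTiter-Fluor, 30 min at 37C. Cells: MDA-kb2, 3,000/well, preincubated 5 hr. Compounds plus 0.5 nM R1881 final, 16 hr, 37C, 0% CO2.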

[3] = target: Estrogen receptor (Homo sapiens) (UniProt P03372); assay: qHTS assay to identify small molecule antagonists of the estrogen receptor alpha (ER-alpha) signaling pathway using the BG1 cell line in the presence of 0.1 nM 17-beta-estradiol (AID 1259244); also: nearly all actives have a fitted effect of over 50% in size; also: potency is read from the fitted curve at half-maximal effect
Estrogen receptor (Homo sapiens), sequence (P03372 whole entry, looked up): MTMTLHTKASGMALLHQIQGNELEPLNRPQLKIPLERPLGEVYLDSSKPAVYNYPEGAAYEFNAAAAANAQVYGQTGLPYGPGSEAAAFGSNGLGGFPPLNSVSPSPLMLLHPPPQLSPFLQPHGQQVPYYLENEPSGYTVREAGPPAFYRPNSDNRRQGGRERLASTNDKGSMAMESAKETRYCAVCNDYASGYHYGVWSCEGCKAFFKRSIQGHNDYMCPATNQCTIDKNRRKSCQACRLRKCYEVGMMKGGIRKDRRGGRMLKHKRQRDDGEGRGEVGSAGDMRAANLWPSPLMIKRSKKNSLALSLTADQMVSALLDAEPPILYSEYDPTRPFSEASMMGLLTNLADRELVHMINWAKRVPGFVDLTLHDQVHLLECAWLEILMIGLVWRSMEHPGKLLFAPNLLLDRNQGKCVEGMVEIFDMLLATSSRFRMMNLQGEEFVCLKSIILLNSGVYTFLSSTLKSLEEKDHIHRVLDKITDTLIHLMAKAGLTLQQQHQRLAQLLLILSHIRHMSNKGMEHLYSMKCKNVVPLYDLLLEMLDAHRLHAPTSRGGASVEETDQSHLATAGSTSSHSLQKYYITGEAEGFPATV
Summary of the method: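 Luminescence after ONE-Glo (30 min, room temperature) measured ERE-luciferase activity in VM7Luc4E2 cells treated 22 h with compound and 0.1 nM final 17beta-estradiol as stimulator.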

[4] = qHTS assay to identify small molecule phospholipidosis (PLD) inducers (AID 1259344; active = well fitted curve in the direction sought with a large enough effect; an effect the other way counts as inactive or inconclusive)
Summary of the method: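 After 4 h attachment on collagen I, HepG2 cells were dosed with compound alongside LipidTOX Red, kept 24 h at 37 C, fixed, and imaged for lamellar phospholipid pits.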

[5] = qHTS assay to identify small molecule HDAC inhibitors (AID 1259364); also: potency is read from the fitted curve at half-maximal effect;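 also: wild-type HCT-116 cells with endogenous class I/II HDAC activity; nearly all actives have a fitted effect of over 45% in size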
Summary of the method: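 HCT-116 (wild type), 1,500 cells/well, overnight; compound 2 hr 37C 5% CO2; HDAC-Glo I/II reagent 30 min RT; luminescence readout.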

[6] = qHTS assay to identify small molecule antagonists of the sonic hedgehog signaling (Shh) pathway - cell viability counter screen (AID 1259367); also: nearly all actives have a fitted effect of over 55% in size; also: potency is read from the fitted curve at half-maximal effect
Summary of the method: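 Conditioned medium drove Shh signaling in 3T3 Gli1-Luc cells exposed to compounds at 37C and 5% CO2. Viability was determined from CellTiter-Fluor fluorescence, with reagent incubated 1 hr after 23 hr of treatment.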

[7] = qHTS assay to identify small molecule agonists of the sonic hedgehog signaling (Shh) pathway (AID 1259368; calls by dose curve;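 also: NIH/3T3-derived 3T3Gli1-Luc cells carrying a stable Gli1-driven firefly luciferase reporter; series mostly up to about 92 µM; nearly all actives have a fitted effect of over 15% in size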)
Summary of the method: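 Read-out: firefly luciferase luminescence from a Gli1 response element reporter stably integrated in NIH/3T3-derived 3T3Gli1-Luc cells, measured 30 min at room temperature after reagent addition. Compound exposure lasted 24 hr at 37 C, 5% CO2.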

[8] = target: Androgen receptor (Homo sapiens) (UniProt P10275); assay: qHTS assay to identify small molecule antagonists of the androgen receptor (AR) signaling pathway using the MDA cell line in the presence of 0.5 nM R1881 (AID 1259243); also: nearly all actives have a fitted effect of over 50% in size; also: potency is read from the fitted curve at half-maximal effect
Androgen receptor (Homo sapiens), sequence (P10275 whole entry, looked up): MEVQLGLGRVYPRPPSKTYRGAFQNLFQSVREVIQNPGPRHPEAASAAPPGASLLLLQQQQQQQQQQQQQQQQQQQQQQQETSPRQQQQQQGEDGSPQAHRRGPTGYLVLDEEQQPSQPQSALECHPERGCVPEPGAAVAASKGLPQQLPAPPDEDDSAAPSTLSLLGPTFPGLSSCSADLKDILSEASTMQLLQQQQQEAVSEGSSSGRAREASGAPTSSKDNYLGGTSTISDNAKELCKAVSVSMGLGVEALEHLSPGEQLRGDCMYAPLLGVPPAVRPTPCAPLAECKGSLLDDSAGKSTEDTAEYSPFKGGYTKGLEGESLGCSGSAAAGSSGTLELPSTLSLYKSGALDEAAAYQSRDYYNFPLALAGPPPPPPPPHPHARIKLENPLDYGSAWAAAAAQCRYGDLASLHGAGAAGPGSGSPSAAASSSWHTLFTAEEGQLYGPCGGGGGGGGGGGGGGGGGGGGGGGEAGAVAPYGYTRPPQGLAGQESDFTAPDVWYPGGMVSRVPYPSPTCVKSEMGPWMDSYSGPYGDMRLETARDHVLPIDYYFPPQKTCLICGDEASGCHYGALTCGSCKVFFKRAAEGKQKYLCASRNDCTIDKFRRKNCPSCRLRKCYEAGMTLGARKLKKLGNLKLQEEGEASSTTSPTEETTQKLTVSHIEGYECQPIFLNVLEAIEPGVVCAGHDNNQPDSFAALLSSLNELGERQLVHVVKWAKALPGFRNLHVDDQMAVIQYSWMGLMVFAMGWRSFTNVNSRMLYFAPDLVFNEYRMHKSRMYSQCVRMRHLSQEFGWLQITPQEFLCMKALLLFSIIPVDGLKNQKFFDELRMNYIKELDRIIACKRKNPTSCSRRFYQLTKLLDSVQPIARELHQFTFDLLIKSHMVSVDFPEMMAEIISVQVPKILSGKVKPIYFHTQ
Summary of the method: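 MDA-kb2, MMTV-luc (AR/GR elements); 3,000 cells/well; cpd + 0.5 nM R1881 final; 16 hr 37C, 0% CO2; ONE-Glo 30 min RT; luminescence.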

[9] = qHTS assay to identify small molecule agonists of the sonic hedgehog signaling (Shh) pathway - cell viability counter screen (AID 1259366); also: nearly all actives have a fitted effect of over 50% in size; also: potency is read from the fitted curve at half-maximal effect
Summary of the method: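 NIH/3T3-derived Gli1-Luc reporter cells, 2,000 per well, received compound after 4 h and were treated about 23 h at 37C. Viability measured in the same wells by CellTiter-Fluor fluorescence after 1 h.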

[10] = qHTS assay to identify small molecule HDAC inhibitors - cell viability counter screen (AID 1259365); also: nearly all actives have a fitted effect of over 50% in size; also: potency is read from the fitted curve at half-maximal effect
Summary of the method: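 Wild-type HCT-116 cells, 1,500/well, cultured overnight, then compound-treated 2 h at 37 C. Viability measured as ATP luminescence with CellTiter-Glo after 30 min at room temperature.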

Measured: Potency

CC(C)C(Br)C(=O)NC(N)=O (centres undefined)
not listed: [8] | [9] | [10]
inactive: all other assays above

CN(C)C(=S)SSC(=S)N(C)C
active: [1] 676 nM and 6.86 µM and 266 nM | [2] 214 nM and 217 nM | [8] 107 nM and 172 nM and 188 nM | [9] 427 nM and 545 nM and 422 nM | [6] 191 nM and 611 nM and 1.19 µM
inactive: [4] | [5] | [7]

ClC1(Cl)C2(Cl)C3(Cl)C4(Cl)C(Cl)(Cl)C5(Cl)C3(Cl)C1(Cl)C5(Cl)C24Cl (centres undefined)
not listed: [4]
inactive: all other assays above

O=c1[nH]c2cc(Cl)ccc2n1C1CCNCC1
not listed: [3] | [4] | [9]
inactive: all other assays above

Oc1cc(Cl)cc(Cl)c1
not listed: [4] | [8]
inactive: all other assays above

CCCCCCCc1ccc(O)cc1
active: [8] 27.3 µM
not listed: [4] | [6] | [10]
inactive: all other assays above

Cc1ccc([N+](=O)[O-])[c]2c1[O][Hg]2
active: [1] 9.44 µM | [2] 6.68 µM | [8] 2.37 µM | [10] 29.8 µM | [6] 3.35 µM
inactive: [7]

N#CC(C#N)=NNc1cccc(Cl)c1
inactive: [7]
active: [1] 12.2 µM | [2] 2.43 µM | [8] 1.54 µM | [5] 24.3 µM | [9] 27.3 µM | [6] 27.3 µM

[Cl][Hg][c]1ccccc1
active: [1] 9.69 µM | [2] 8.63 µM | [8] 2.43 µM | [3] 6.11 µM | [5] 30.6 µM | [9] 0.545 µM | [6] 0.864 µM
inactive: [7]

CC(C)NCC(O)c1ccccc1Cl (centres undefined)
inactive: all assays above

S=C=Nc1ccccc1
not listed: [4] | [9] | [10]
inactive: all other assays above

N#Cc1sc2c(=O)c3ccccc3c(=O)c=2sc1C#N
inactive: [7]
active: [1] 5.45 µM | [2] 13.7 µM | [8] 4.86 µM | [5] 27.3 µM | [10] 30.6 µM | [9] 8.63 µM | [6] 9.69 µM

CCNS(=O)(=O)C(F)(F)C(F)(F)C(F)(F)C(F)(F)C(F)(F)C(F)(F)C(F)(F)C(F)(F)F
active: [6] 65.7 µM
not listed: [3] | [4] | [9]
inactive: all other assays above
